In PubChem BioAssay AID504884 (Broad Institute, 2011) one finds activity data, which are given here for 60 compounds.

The structures appear in SMILES notation. About 230 (0.064%) of roughly 360,000 compounds were called active. The full list was thinned out, with actives kept by preference. A number with no mark means an inactive call. Cut-off read from the data, not from the text of the source: active = activity above about 50% (passing the limit was not always enough); inconclusive = no clear call, values can overlap the other calls.

The subject of the assay is DNA topoisomerase I (Yersinia pestis CO92). Kind of assay: Yersinia pestis topoisomerase I inhibitors, primary screen, biochemical, cleavage product accumulation, plate reader, single point (AID 504884). As to conditions: Y. pestis Topo-I cleavage product accumulation, at 10 µM, stronger effect = higher value.
Turning to `CC(=O)Oc1ccc(OC(C)=O)c2c1C1C=CC2CC1`, the activity was -5.11%.

Regarding `Fc1ccc2cnc(-c3ccccc3)cc2c1`, the activity is 5.85%.

Take `O=[N+]([O-])c1ccc(S(=O)(=O)Nc2cccc(-c3ccc(N4CCCC4)nn3)c2)cc1`: the activity was 21.6%.

In the case of `Cc1ccn(CC(=O)NC2CCCN(Cc3ccccc3F)C2)n1` (stereo not given), the activity was -8.15%.

On to `Cc1ccc2nc(-c3ccc(SCC(=O)Nc4cc(C)on4)nc3)[nH]c2c1`, for which the activity is 1.96%.

As for `Cc1cccn2cc(-c3cccc(S(=O)(=O)N4CCCCC4)c3)nc12`, the activity is 23.2%.

Turning to `C=CCN(C(=O)c1cc(C)cc(C)c1)C1(C(=O)Nc2ccccc2)CCN(C(C)C)CC1`, the activity was -1.88%.

For `CCN1CCc2nc(NC(=O)c3cc(F)c(F)cc3Cl)sc2C1`, the activity is 6.77%.

Take `CCCCn1c(N)c(N(CCOC)C(=O)COc2c(C)cccc2C)c(=O)[nH]c1=O`: the activity was -2.82%.

As for `CC(=O)c1ccccc1OCc1ccc(C(=O)c2ccccc2)cc1`, the activity is 55.1% (active).

Turning to `CCC1CCCCN1C(=O)CSc1nc2c(c(=O)n1C)SC(C)C2` (stereo not given), the activity is 16.8%.

As for `CCOc1ccc(S(=O)(=O)N2CCC(c3ccccc3)CC2)cc1C(=O)O`, the activity was -7.32%.

As for `CN1C(C)(C)CC(NC(=O)CCC(=O)NC2CC(C)(C)N(C)C(C)(C)C2)CC1(C)C`, the activity was -3.64%.

As for `CC(C)CCNC(=O)C(C)N(C(=O)Cn1nnc(-c2ccc(F)cc2)n1)C1CCCC1` (stereo not given), the activity was 21.2%.

`N#CC(C#N)=CN=c1ccn(Cc2ccc(Cl)cc2Cl)cc1`: the activity was 1.09%.

As for `CCc1nc2c(OCCC3CCCCC3)cccn2c1N(C)C(=O)c1ccco1`, the activity was 31.3%.

As to `COc1ccc(CN2CCN(C(=O)c3cc(C4CC4)nn3-c3ccccc3)CC2)cc1F`, the activity was 29.4%.

On to `Cc1cc(C)c(C(N)=O)c(Cl)n1`, for which the activity was 0.37%.

`Cc1ccccc1-c1nc(CS(=O)(=O)CC(=O)N2CCc3ccccc3C2)c(C)o1`: the activity was 32.1%.

On to `CCOC(=O)c1[nH]cnc1C(=O)NC1CCCCC1`, for which the activity was -3.43%.

Regarding `COc1cc(OC)cc(-c2cc3nc(C4CCN(C(=O)OC(C)(C)C)CC4)cc(=O)n3[nH]2)c1`, the activity was 2.04%.

As for `CCN(CC(=O)Nc1cc(Cl)ccc1C)C(=O)CN1C(=O)NC2(CCCC2)C1=O`, the activity is -11.4%.

Regarding `CCC1C=C(c2ccccc2)C=CN=C1N(CC)CC` (stereo not given), the activity was 0.893%.

On to `CN(C)c1ccc(C(=S)N2CCN(C(=S)Nc3ccc(Cl)cc3)CC2)cc1`, for which the activity was 3.46%.

As for `CCc1ccc(OCC(O)CN2CCN(CCO)CC2)cc1` (stereo not given), the activity is 5.47%.

`O=C(NCC(F)(F)F)Nc1nnc(C(F)(F)F)s1`: the activity is 11.4%.

Regarding `Cc1ccc(-n2ncc3c(Nc4cccc(C(=O)O)c4)ncnc32)cc1`, the activity was -7.17%.

Regarding `C=C(C)CNc1cc(S(=O)(=O)N2CCOCC2)ccc1Oc1ccccc1`, the activity was 23%.

Consider `C=C1c2cccc(OC)c2O[C@H](C(=O)OCC)[C@@H]1CCCCCC`, for which the activity was 39%.

Take `CCN(CCN(C)C)C(=O)c1ccc2nc(C)c(N(C)C(=O)CCc3ccccc3)n2c1`: the activity is 0.0305%.

Consider `C[N+]1(CCNC(=O)/C=N/O)CCCCC1`, for which the activity was 3.78%.

As for `O=C1CC[C@H](O)CCN1[C@H](CSc1ccc(Br)cc1)Cc1ccccc1`, the activity was 10.9%.

In the case of `COc1ccccc1CNC(=O)CNC(=O)c1cn(-c2ccccc2OC)c(=O)c2ccccc12`, the activity is 2.16%.

As for `O=S(=O)(c1ccc(-c2ccno2)s1)N1CCCCC1`, the activity is 0.748%.

As to `Cc1cc(SCC(=O)NCCN2C(=O)CSC2=O)nc2ccccc12`, the activity was 2.72%.

Consider `CC(=O)c1cccc(OCC(=O)OCC(=O)Nc2cc(S(=O)(=O)N3CCCCC3)ccc2C)c1`, for which the activity was 29.7%.

With `O=C(CN1CCC(NC(=O)C2CC2)CC1)Nc1ccccc1[N+](=O)[O-]`, the activity is 2.07%.

`CCOC(=O)C1CCN(S(=O)(=O)c2ccc3c(c2)N(C)C(=O)CC(=O)N3C)CC1`: the activity is -0.905%.

For `CCCC(C)C(=O)OCC(=O)Nc1c(Br)cc(C)cc1Br` (stereo not given), the activity is 0.888%.

As for `CSc1ccccc1NC(=O)COC(=O)CCCOc1ccc(C)cc1`, the activity was 71.8% (active).

For the compound `Cc1ccc(S(=O)(=O)N2CCC(C(=O)NCCC3=CCCCC3)CC2)cc1C`, the activity is 51.1% (active).

`Cc1ccc(F)cc1S(=O)(=O)Nc1cccc(C(=O)N2CCCC(C(N)=O)C2)c1` (stereo not given): the activity is 0.477%.

`COc1ccc(S(=O)(=O)NCC2CCCN(C(=O)c3occc3C)C2)cc1` (stereo not given): the activity is 0.202%.

For `c1ccc(CC2CCN(c3nc4ccccc4n4cnnc34)CC2)cc1`, the activity is 27.5%.

For `O=S(=O)(Nc1ccc2[nH]ncc2c1)c1ccccc1Cl`, the activity was 5.56%.

As to `COc1cc(C(=O)OCc2cc(=O)n3ccsc3n2)ccc1OC(C)C`, the activity was 1.94%.

Regarding `CCOC(=O)C(C)Oc1cccc2c(=O)n(CC(=O)N3CCc4ccccc43)ccc12` (stereo not given), the activity was -0.583%.

On to `COc1ccc2c(c1)CCc1cn3ncc(C#N)c3nc1-2`, for which the activity is 5.21%.

Take `COc1ccc(CN2CCNC(=O)C2CC(=O)NCc2cn[nH]c2-c2ccccc2)c(F)c1` (stereo not given): the activity was 14.5%.

With `Cc1ccc(N2C(=O)CC(NCc3ccc4c(c3)OCO4)C2=O)cc1Cl` (stereo not given), the activity was 4.73%.

On to `CCOc1ccc(NC(=O)CN(C)C(=O)Cn2c(=O)cnc3ccccc32)cc1OCC`, for which the activity is 1.46%.

Regarding `COc1ccccc1N1CC(C(=O)Nc2nnc(SCC(=O)NC(C)C)s2)CC1=O` (stereo not given), the activity is 6.4%.

For `FC(F)(F)C1CCCN(c2nsc3ccccc23)C1` (stereo not given), the activity was 4.11%.

Take `Cc1cc(N2CCN(c3ccc(F)cc3)CC2)n2ncnc2n1`: the activity was 1.33%.

`CCC(CC)c1nnc(NS(=O)(=O)Cc2ccccc2)s1`: the activity was -2.39%.

Consider `Cc1ccc(S(=O)(=O)NCC(=O)NNC(=O)c2ccc(Br)cc2)cc1C`, for which the activity is 9.73%.

For `CCC(CC)C(=O)Nc1c2c(nn1-c1ccc(C)cc1)CS(=O)(=O)C2`, the activity was -1.49%.

Turning to `COc1ccc(N(CC(=O)NC2CCCCC2)C(=O)CNC(=O)c2ccco2)c(OC)c1`, the activity was 18.1%.

In the case of `CN(C)C(CNC(=O)c1ccc(S(=O)(=O)NCc2ccco2)cc1)c1ccccc1` (stereo not given), the activity was 2.31%.

Take `O=C(COc1ccc(F)cc1)N(CC1=CCS(=O)(=O)C1)c1ccccc1`: the activity was 3.66%.
